Test results published in PubChem BioAssay.

biological target: Alpha-2C adrenergic receptor (Homo sapiens) (UniProt P18825); experiment: compounds altering alpha2C-coupled GIRK flux – cell-based, HEK293 alpha2C/GIRK1/2, thallium flux, primary screen (AID 624); details: thallium flux BTC fluorescence, at 10 µM, actives lie on both sides;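 note: slope of fluorescence ratio to pre-addition baseline per second over 15 to 24 s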
Sequence (P18825 whole entry, looked up): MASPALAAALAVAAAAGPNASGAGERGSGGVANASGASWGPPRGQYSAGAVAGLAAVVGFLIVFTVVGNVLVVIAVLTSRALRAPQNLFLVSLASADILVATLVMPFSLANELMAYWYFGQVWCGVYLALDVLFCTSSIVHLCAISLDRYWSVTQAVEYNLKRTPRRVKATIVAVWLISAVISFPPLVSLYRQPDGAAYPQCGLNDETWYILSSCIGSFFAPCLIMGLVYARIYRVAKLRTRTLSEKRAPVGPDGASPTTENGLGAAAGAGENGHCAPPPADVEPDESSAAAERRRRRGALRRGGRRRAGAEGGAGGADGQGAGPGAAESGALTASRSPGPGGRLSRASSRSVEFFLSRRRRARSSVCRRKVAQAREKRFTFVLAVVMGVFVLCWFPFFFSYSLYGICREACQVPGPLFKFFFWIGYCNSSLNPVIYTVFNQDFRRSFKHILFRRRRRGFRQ

slope, inactive:
CCOC(=O)N1CCN(C(=O)c2cccn3c(=O)c4sccc4nc23)CC1 0.00326
O=C(c1cc2ccccc2oc1=O)N1CCN(c2ccc(N3CCOCC3)nn2)CC1 0.00513
CCc1cccc(NC(=O)CCc2nc(-c3cccs3)no2)c1 0.00567
O=C(C1CC1)N1CCc2cc(Br)cc(S(=O)(=O)N3CCOCC3)c21 0.00736
CCOCCCNC(=O)C1CCCN(S(=O)(=O)CC)C1 (stereo not given) 0.00421
C/C(N)=C(/C#N)C(=O)COC(=O)CCSc1ccccc1 0.00505
CCCOc1ccc(N2CC(C(=O)Nc3ccc4c(c3)OCO4)CC2=O)cc1 (stereo not given) 0.00561
CCC(C)Nc1nc2c(c(=O)n(C)c(=O)n2C)n1Cc1ccc(F)cc1 (stereo not given) 0.00579
COc1ccc2cc(C(c3nnnn3C3CCCCC3)N3CCCCCC3)c3nnnn3c2c1 (stereo not given) 0.00937
O=C(Nc1cccnc1)Nc1ccccn1 0.00395
O=C(NC1CCCCC1)c1cc2nc(-c3ccco3)cc(C(F)(F)F)n2n1 0.00549
O=C(CCN1C(=O)COc2ccccc21)NCCN1CCN(c2cccc(Cl)c2)CC1 0.00502
CCCc1cc(=O)[nH]c(SCc2ccccc2)n1 0.00614
CC(CCc1ccco1)NC(=O)Cn1ncc2c1-c1ccccc1OC2 (stereo not given) 0.00662
CCCNC(=O)c1ccccc1NC(=O)CN(c1ccccc1OCC)S(C)(=O)=O 0.00349
CCS(=O)(=O)N1CCC(C(=O)NC2CCCCCCC2)CC1 0.00549
COc1ccc(C(=O)N2CCCc3ccccc32)cc1 0.00477
CCOC(=O)c1cnn(-c2sc(C(=O)OCC)c(C)c2C(=O)OCC)c1N 0.00627
CCn1c(C(=O)N2CCCC(C(=O)NCCCc3ccccc3)C2)cc2sccc21 (stereo not given) 0.00576
CCC1CCCCN1CCCNC(=O)CC1Oc2ccc(C)cc2NC1=O (stereo not given) 0.00565
CC(C)OC(=O)CSc1nnc(-c2ccccn2)n1-c1ccccc1 0.00479
O=C(O)C1CC=CCC1C(=O)Nc1cc(Cl)ccc1Cl (stereo not given) 0.00676
COC(=O)Nc1ccc(NC(C)=O)cc1 0.00538
O=C(COC(=O)c1cncc(Br)c1)NCCC1=CCCCC1 0.00679
COc1cccc(-c2noc(C3CCCN(C(=O)Cc4ccccc4)C3)n2)c1 (stereo not given) 0.00584
Cc1cc(NS(=O)(=O)c2ccc(NC(=O)Nc3ccc4c(c3)OCO4)cc2)no1 0.00596
CCOC(=O)N1CCC(N2C(=O)c3ccc(C(=O)NCc4ccco4)cc3C2=O)CC1 0.00518
COc1ccc(C2CC(=O)C3=C(C2)Nc2ccccc2N(C(=O)C2CC2)C3c2cccnc2)cc1OC (stereo not given) 0.00392
OC(CNCC1COc2ccccc2O1)COCc1cccs1 (stereo not given) 0.00544
COC(=O)n1c(=S)oc2cc(Cl)ccc21 0.0107
CCOC(=O)C1CCN(C(=O)CCCCn2c(=O)[nH]c3ccccc3c2=O)CC1 0.00611
CN(c1ccc(OCc2nnc(-c3ccccc3)o2)cc1)S(=O)(=O)c1ccccc1 0.00414
Cc1ccccc1NC(=O)C1CCCN(S(=O)(=O)c2cnc[nH]2)C1 (stereo not given) 0.0067
COc1ccc(C(=O)NCC(=O)NC2=NCCS2)cc1 0.00756
O=C1N2c3ccccc3CCc3cccc(c32)C1(O)C(F)(F)F (stereo not given) 0.00675
Cn1c(=O)c2c(nc(CN3CCN(Cc4ccccc4)CC3)n2Cc2cccc(Cl)c2)n(C)c1=O 0.00606
CN(C)c1ccc(CNCCC2(O)CCOC(C)(C)C2)cc1 (stereo not given) 0.00622
CC(C(N)=O)N1C(=O)C2C3C=CC(C3)C2C1=O (stereo not given) 0.00534
Nc1nc(-c2ccc(Br)s2)c(Br)s1 0.00465
O=C(c1c(F)cccc1F)N(Cc1ccccn1)C1CCCC1 0.00412
